In PubChem BioAssay AID687001 (Broad Institute, 2013):
Potency and affinity values are given separately. The source made the active and inactive calls.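 The calls were made as follows: active = signal-lowering compounds whose fitted half-maximal concentration is at or below twice the top tested dose in every run; inconclusive = runs disagree, flat 30 to 70% inhibition, or poor curve fit; inactive = the rest.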

Target: Protein S100-A4 (Homo sapiens) (UniProt P26447)
Assay: S100A4-myosin IIA binding inhibitor potency, dose response, biochemical, fluorescence polarization, cherry-picked hits (AID 687001)
Details: FP, S100A4/TAMRA-myosin IIA peptide binding; series mostly up to 11 µM

Sequence of Protein S100-A4 (Homo sapiens) (P26447 whole entry, looked up): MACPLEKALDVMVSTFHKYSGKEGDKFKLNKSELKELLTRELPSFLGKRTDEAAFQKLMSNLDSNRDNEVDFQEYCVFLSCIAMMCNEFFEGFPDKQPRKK

outcome, inactive:
COc1ccc(NC(=O)N(C)C[C@@H]2OCCCC[C@@H](C)Oc3ccc(NS(=O)(=O)c4ccc(Cl)cc4)cc3C(=O)N([C@H](C)CO)C[C@@H]2C)cc1
CSc1cccc(NS(=O)(=O)c2ccc(-c3coc(C)n3)cc2)c1
O=C(Nc1nnc(S(=O)(=O)N2CCN(c3ccc(F)cc3)CC2)s1)c1ccccc1
O=C(c1cnn(C(=O)c2ccco2)c1)c1cc(Cl)cc(Cl)c1O
O=C(O)CSc1c2c(nc3cc(C(=O)Nc4cccc(C(F)(F)F)c4)ccc13)CCCC2
C[C@H](CO)N1C[C@H](C)[C@@H](CN(C)Cc2ccc(Cl)c(Cl)c2)Oc2c(NS(=O)(=O)c3cccs3)cccc2C1=O
COc1ccc(CNC(=O)c2cc(S(=O)(=O)N3CCCCC3)ccc2Cl)cc1OC
S=c1[nH]nc(-c2cc(-c3ccsc3)n[nH]2)n1-c1ccccc1
CCOC(=O)C1=C(C)N(C)C(=O)NC1c1cccc2ccccc12 (stereo not drawn)
CCC(=O)N1C[C@@H]2[C@H](c3ccccc31)[C@@H](CO)N2C(=O)CC
CN1C(=O)c2cc(NC(=O)c3ccccc3Cl)ccc2OC[C@@H]2O[C@@H](CC(=O)NCC(F)(F)F)CC[C@H]21
O=C(O)[C@@H]1[C@@H](CO)[C@@H]2Cn3c(ccc(/C=C/c4ccccc4)c3=O)[C@@H]2N1C(=O)C1CCCC1
CCCC(=O)Nc1ccc2c(c1)OC[C@H](C)NC[C@H](C)[C@H](OC)CN(C)C2=O
CN(C)C(=O)c1ccc(-c2ccc([C@@H]3[C@@H](CO)N4CCCCN(CC5CC5)C[C@@H]34)cc2)cc1
O=C1CCc2cc(S(=O)(=O)N3CCCCC3)cc3c2N1CCC3
Cc1ccc(C(=O)N2CCCC(CCC(=O)N3CCN(c4ccccn4)CC3)C2)cc1 (stereo not drawn)
Cc1noc(C)c1S(=O)(=O)N(C)C[C@@H]1OCCCC[C@H](C)Oc2ccc(NC(=O)C3CCCCC3)cc2C(=O)N([C@H](C)CO)C[C@H]1C
COCCCN1CC(=O)N2C(c3ccccc3)c3[nH]c4ccccc4c3C[C@H]2C1=O (stereo partly drawn)
COCCCNC(=O)C[C@@H]1C[C@@]2(C(=O)OC)CCCCC=C2N(Cc2ccc3c(c2)OCO3)C1=O
C[C@@H](NC(=O)C[C@H]1C=C[C@@H](NC(=O)C2CCC2)[C@H](CO)O1)c1ccccc1
C[C@H](CO)N1C[C@H](C)[C@@H](CN(C)CC2CC2)OCc2cnnn2CCCC1=O
COc1cc(S(=O)(=O)N2CCOCC2)cc(C(=O)c2nccn2C)c1OC
Cc1cccc(C)c1NC(=O)CN1CCN(c2ccc(C(F)(F)F)cn2)CC1
COc1cc(Cl)ccc1OCc1cc(C(=O)N(C)Cc2nnc(C)o2)no1
CCOc1ccc(S(=O)(=O)N2CCCC(C(=O)NCC3CCCO3)C2)cc1Cl (stereo not drawn)
C[C@@H]1CN([C@H](C)CO)C(=O)c2cc(NS(=O)(=O)c3ccc(F)cc3)ccc2O[C@@H](C)CCCCO[C@@H]1CN(C)C(=O)NC1CCCCC1
Cc1cc2c(cc1S(=O)(=O)N1CCN(c3cccc(C)c3C)CC1)OCCN2C
COCC(=O)N1C[C@H]2[C@@H](c3ccccc31)[C@@H](CO)N2C(=O)Nc1ccccc1F
Oc1cccc(-c2sc3ccccc3c2-c2ccc(OCCN3CCCCC3)cc2)c1
C[C@@H]1CN([C@H](C)CO)C(=O)c2cc(C#CC3CC3)cnc2O[C@@H]1CN(C)S(C)(=O)=O
Cc1noc(C)c1NC(=O)Nc1ccc2c(c1)C(=O)N([C@H](C)CO)C[C@@H](C)[C@@H](CN(C)S(=O)(=O)c1ccc(Cl)cc1)OCCCC[C@H](C)O2
CCCCN(C(=O)c1c(-c2ccccc2)noc1C)c1c(N)n(CCC)c(=O)[nH]c1=O
CCNC(=O)C[C@@H]1CC[C@@H](NS(=O)(=O)c2ccc(F)cc2)[C@H](CO)O1
CCCC(=O)Nc1ccc2c(c1)OC[C@H](C)N(CCC(F)(F)F)C[C@H](C)[C@@H](OC)CN(C)C2=O
COc1ccc2c(c1OC)C(=O)N1N=C(c3ccc(Cl)cc3)CC21 (stereo not drawn)
O=C(OCc1ccccc1)/C(=C/c1ccccc1Cl)NC(=O)c1ccco1
Cc1ccc(S(=O)(=O)Nc2ccccc2F)cc1C(=O)OC(C)C(=O)N1CCOCC1 (stereo not drawn)
CCCCn1cnc2c(SCc3ccc(Cl)cc3)nc(N)nc21
